Values without a mark were called inactive.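 The calls were made as follows: active = MAPPIT score above the 99th percentile of random reference set scores in the same batch; inactive = at or below it.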
What was measured:
Assay in all cases: MAPPIT interaction score (arbitrary units); higher = stronger binary interaction signal, active = hit call of the paper
Blos2 = conditions: MAPPIT configuration: N-N; pair source set: Curagen_low_conf
Bin1 = conditions: MAPPIT configuration: N-N; pair source set: Lit-BM-16
Dhx15 = conditions: MAPPIT configuration: N-N; pair source set: DPIM
p53 = conditions: MAPPIT configuration: N-N; pair source set: Finley_Y2H
Bro = conditions: MAPPIT configuration: N-N; pair source set: screen_2
C15 = conditions: MAPPIT configuration: N-N
CG8813 = conditions: MAPPIT configuration: N-N; pair source set: Lit-BS-16
Lamtor3 = conditions: MAPPIT configuration: N-N; pair source set: Curagen_high_conf
Nplp1 = conditions: MAPPIT configuration: N-N; pair source set: Curagen_low_conf
Rm62 = conditions: MAPPIT configuration: N-N; pair source set: Curagen_low_conf
Traf-like = conditions: MAPPIT configuration: N-N; pair source set: Curagen_low_conf
row = conditions: MAPPIT configuration: N-N; pair source set: Curagen_low_conf
Bx = conditions: MAPPIT configuration: N-N; pair source set: screen_2
CG5618 = conditions: MAPPIT configuration: N-N; pair source set: Curagen_low_conf
Lim1 = conditions: MAPPIT configuration: N-N; pair source set: Curagen_high_conf
CG5050 = conditions: MAPPIT configuration: N-N; pair source set: Curagen_high_conf
rdx = conditions: MAPPIT configuration: N-N; pair source set: Curagen_high_conf
Blos1 = conditions: MAPPIT configuration: N-N; pair source set: Finley_Y2H
Tm1 = conditions: MAPPIT configuration: N-N; pair source set: screen_2
mldr = conditions: MAPPIT configuration: N-N; pair source set: Finley_Y2H
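Also: HEK293T cells with Epo stimulation, STAT-responsive firefly luciferase reporter, fold induction versus unstimulated cells divided by the larger fold induction of two negative controls lacking either bait or prey.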

B1: drk (protein)
chain: MEAIAKHDFSATADDELSFRKTQILKILNMEDDSNWYRAELDGKEGLIPSNYIEMKNHDWYYGRITRADAEKLLSNKHEGAFLIRISESSPGDFSLSVKCPDGVQHFKVLRDAQSKFFLWVVKFNSLNELVEYHRTASVSRSQDVKLRDMIPEEMLVQALYDFVPQESGELDFRRGDVITVTDRSDENWWNGEIGNRKGIFPATYVTPYHS
Q: How did the MAPPIT interaction score (Blos2) turn out when B1 was run?
A: The MAPPIT interaction score was 0.473.

B2: bcd (protein)
chain: MAQPPPDQNFYHHPLPHTHTHPHPHSHPHPHSHPHPHHQHPQLQLPPQFRNPFDLLFDERTGAINYNYIRPYLPNQMPKPDVFPSEELPDSLVMRRPRRTRTTFTSSQIAELEQHFLQGRYLTAPRLADLSAKLALGTAQVKIWFKNRRRRHKIQSDQHKDQSYEGMPLSPGMKQSDGDPPSLQTLSLGGGATPNALTPSPTPSTPTAHMTEHYSESFNAYYNYNGGHNHAQANRHMHMQYPSGGGPGPGSTNVNGGQFFQQQQVHNHQQQLHHQGNHVPHQMQQQQQQAQQQQYHHFDFQQKQASACRVLVKDEPEADYNFNSSYYMRSGMSGATASASAVARGAASPGSEVYEPLTPKNDESPSLCGIGIGGPCAIAVGETEAADDMDDGTSKKTTLQILEPLKGLDKSCDDGSSDDMSTGIRALAGTGNRGAAFAKFGKPSPPQGPQPPLGMGGVAMGESNQYQCTMDTIMQAYNPHRNAAGNSQFAYCFN
Q: B2 was tested. Which MAPPIT interaction score (Bin1) did it give?
A: Its MAPPIT interaction score is 0.579.

Q: What about the MAPPIT interaction score (Dhx15) of the same binder?
A: Its MAPPIT interaction score is 1.72.

Q: And the MAPPIT interaction score (p53)?
A: Its MAPPIT interaction score is -0.0711.

B3: run (protein)
chain: MHLPAGPTMVANNTQVLAAAAAAAAAAAAAVAQGPGPQQSSNATTASAIAINPAQSLANTSTHSASSTGSSTPDLSTNNTSSSSNATTSPQNSAKMPSSMTDMFASLHEMLQEYHGELAQTGSPSILCSALPNHWRSNKSLPGAFKVIALDDVPDGTLVSIKCGNDENYCGELRNCTTTMKNQVAKFNDLRFVGRSGRGKSFTLTITIATYPVQIASYSKAIKVTVDGPREPRSKQSYGYPHPGAFNPFMLNPAWLDAAYMTYGYADYFRHQAAAQAAQVHHPALAKSSASSVSPNPNPSVATSSSSAVQPSEYPHPAAAVAAAAGQPAAMMPSPPGAAPATPYAIPQFPFNHVAAAAAAKAATPHAFHPYNFAAAAGLRARNAALHHQSEPVHVSPASSRPSSSSPTQQHVLLKLNTSIETSSIHEQSASDGDSDDEQIDVVKSEFDLDKSLDVAPLRMRCDLKAPSAMKPLYHESGPGAVANSRQPSPETTTKIKSAAVQQKTVWRPY
Q: B3 was tested. Which MAPPIT interaction score (Bro) did it give?
A: The MAPPIT interaction score was 3.14 (active).

B4: Rm62 (protein)
chain: MLKLVQYIAPRVGGATPRPTACGWGNLLLISPRSGASSEKCITQRRHFLFSSASSSGTFASSSSLCTEQRQQFHGSRRNRETILFPSTYSSLQAQSQRAFRDSSKPDSDDYVDSIPKAEQRTRTRKSLFNDPDERTEEIKIEGVMAPHDRDFGHSGRGGRGGDRGGDDRRGGGGGGNRFGGGGGGGDYHGIRNGRVEKRRDDRGGGNRFGGGGGFGDRRGGGGGGSQDLPMRPVDFSNLAPFKKNFYQEHPNVANRSPYEVQRYREEQEITVRGQVPNPIQDFSEVHLPDYVMKEIRRQGYKAPTAIQAQGWPIAMSGSNFVGIAKTGSGKTLGYILPAIVHINNQQPLQRGDGPIALVLAPTRELAQQIQQVATEFGSSSYVRNTCVFGGAPKGGQMRDLQRGCEIVIATPGRLIDFLSAGSTNLKRCTYLVLDEADRMLDMGFEPQIRKIVSQIRPDRQTLMWSATWPKEVKQLAEDFLGNYIQINIGSLELSANHNIRQVVDVCDEFSKEEKLKTLLSDIYDTSESPGKIIIFVETKRRVDNLVRFIRSFGVRCGAIHGDKSQSERDFVLREFRSGKSNILVATDVAARGLDVDGIKYVINFDYPQNSEDYIHRIGRTGRSNTKGTSFAFFTKNNAKQAKALVDVLREANQEINPALENLARNSRYDGGGGRSRYGGGGGGGRFGGGGFKKGSLSNGRGFGGGGGGGGEGRHSRFD
Q: How did the MAPPIT interaction score (C15; pair source set: Curagen_low_conf) turn out when B4 was run?
A: The MAPPIT interaction score was -0.475.

Q: And the MAPPIT interaction score (C15; pair source set: Finley_Y2H)?
A: Its MAPPIT interaction score is 0.053.

Q: What about the MAPPIT interaction score (CG8813) of the same binder?
A: The MAPPIT interaction score was -0.848.

Q: And the MAPPIT interaction score (Lamtor3)?
A: Its MAPPIT interaction score is 0.248.

Q: And the MAPPIT interaction score (Nplp1)?
A: The MAPPIT interaction score was -0.193.

Q: What about the MAPPIT interaction score (Rm62) of the same binder?
A: Its MAPPIT interaction score is -0.712.

Q: What about the MAPPIT interaction score (Traf-like) of the same binder?
A: The MAPPIT interaction score was 0.928.

Q: And the MAPPIT interaction score (row)?
A: Its MAPPIT interaction score is 0.558.

B5: Chi (protein)
chain: MSWQDYVDNQLLASQCVTKACIAGHDGNIWAQSSGFEVTKEELSKLISGFDQQDGLTSNGVTLAGQRYIYLSGTDRVVRAKLGRSGVHCMKTTQAVIVSIYEDPVQPQQAASVVEKLGDYLITCGY
Q: How did the MAPPIT interaction score (Bx) turn out when B5 was run?
A: Its MAPPIT interaction score is 6.14 (active).

Q: And the MAPPIT interaction score (CG5618)?
A: The MAPPIT interaction score was 0.207.

Q: And the MAPPIT interaction score (Lim1)?
A: The MAPPIT interaction score was 1.91.

B6: Polr3F (protein)
chain: MATEVSQLLLAVVQGIPAGATNDDLTKALPDVPAATRVEALNILLQEGGIEILKKGEKLVYRAKDPEKKSALPKDADNEEKVVYGIVEEGGNKGIWIRDIRMKSNLNMIQLNKILKNLETKKLIKAVKSVNASKKKVYMLYNLEPDLSITGGAWYQDQDFEVEFVDVLNQQCLRFLQMKRDSAEKKREGPLAFKQMSCCTVNEVQKFISDLGISKVNLAEADLETILKTVVYDGNAERVRQQDGSFVYRAVNAPLPPTGLVQMPCGICPVIKNCSNCGDVTAITCEYMRDWLD
Q: Which MAPPIT interaction score (C15; pair source set: Lit-BS-16) does the source give for B6 here?
A: The MAPPIT interaction score was 0.0584.

Q: What about the MAPPIT interaction score (CG5050) of the same binder?
A: The MAPPIT interaction score was 0.169.

Q: And the MAPPIT interaction score (rdx)?
A: Its MAPPIT interaction score is -0.105.

B7: Blos2 (protein)
chain: MDKPTTSAAAAAAQDSNLLPDSPQHGPTLSSASSFEALTRHDPNLSRLATKMFNKTEEYITHELNAPLEDYKLLEEMNKATIAKYKDMRQIAENLNTSTSELSLKFQQLAPMMQQIDEISDTVDKLEAAAYKLDAYSIALENRVKCVLQRKSGGGQVAQ
Q: What does the source list for B7?
A: MAPPIT interaction score (Blos1): 2.29; MAPPIT interaction score (Tm1): 1.6; MAPPIT interaction score (mldr): 0.813

Reference: the supplement of paper PMC10105736
